High-throughput results: PubChem, National Center for Advancing Translational Sciences (NCATS)
Tau fluor counter = counter-screen for tau fibril formation inhibitors. tau K18 P301L Alexa594 fluorescence, heparin fibrillization. Potency, µM (highest dose often 57.7 µM). hit rate 0.93% among 280,000. AID 1463; note: nearly all actives have a fitted effect of over 55% in size
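Human tau K18 P301L (15 uM unlabeled, 0.24 uM Alexa 594-labeled) in 100 mM sodium acetate pH 7 with 20 uM heparin, 6 hr at 37 C. ThT 30 uM added, 1 hr ambient; Alexa 594 FP and total fluorescence read at 555/632 nm.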
Tau ThT inhib = tau fibrillization inhibition (ThT binding). P10636. recombinant tau K18 P301L, heparin-induced fibrillization, ThT fluorescence. Potency, µM (top dose mostly 57.4 µM), most hits filed as inhibitors. hit rate 2.1% among 270,000; note: nearly all actives have a fitted effect of over 55% in size
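Using a mix of unlabeled (15 uM) and Alexa 594-labeled (0.24 uM) tau K18 P301L, heparin-triggered fibrillization over 6 hr at 37 C was scored by ThT fluorescence.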
Sfp inh = blocks B. subtilis Sfp PPTase activity; AID 1490; Biochemical Sfp PPTase activity, qHTS; hit rate 3.5% among 310,000; Q9F4F7; Potency, µM, most hits filed as inhibitors;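 note: the enzyme is Sfp with the accession as filed and its product quenches rhodamine fluorescence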
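With Hepes-Na pH 7.6 buffer containing 10 mM MgCl2, Sfp (15 nM) modified BHQ-2-YbbR (12.5 uM) using rhodamine-CoA (5 uM). Two reads 30 minutes apart at 525/598 nm yielded each well's rate.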
VDR inhibitor = inhibitors of human vitamin D receptor. VDR-SRC2-3 peptide fluorescence polarization, 2 h. Potency, µM, usual class: inhibitors. hit rate 0.93% among 400,000
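Signal is fluorescence polarization, reporting how far test compounds block the interaction of VDR with the SRC2-3 coregulator peptide after a 2 h room-temperature incubation.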
PLK1 PBD block = inhibitors of human PLK1 polo-box domain binding | Plk1 PBD binding of FITC phosphopeptide, fluorescence polarization | Potency, µM, usual class: inhibitors | hit rate 2.8% among 360,000 | AID 720504; note: series mostly up to about 57 µM; nearly all actives have a fitted effect of over 65% in size
Target sequence (P53350 whole entry, looked up, the tested form may be a part): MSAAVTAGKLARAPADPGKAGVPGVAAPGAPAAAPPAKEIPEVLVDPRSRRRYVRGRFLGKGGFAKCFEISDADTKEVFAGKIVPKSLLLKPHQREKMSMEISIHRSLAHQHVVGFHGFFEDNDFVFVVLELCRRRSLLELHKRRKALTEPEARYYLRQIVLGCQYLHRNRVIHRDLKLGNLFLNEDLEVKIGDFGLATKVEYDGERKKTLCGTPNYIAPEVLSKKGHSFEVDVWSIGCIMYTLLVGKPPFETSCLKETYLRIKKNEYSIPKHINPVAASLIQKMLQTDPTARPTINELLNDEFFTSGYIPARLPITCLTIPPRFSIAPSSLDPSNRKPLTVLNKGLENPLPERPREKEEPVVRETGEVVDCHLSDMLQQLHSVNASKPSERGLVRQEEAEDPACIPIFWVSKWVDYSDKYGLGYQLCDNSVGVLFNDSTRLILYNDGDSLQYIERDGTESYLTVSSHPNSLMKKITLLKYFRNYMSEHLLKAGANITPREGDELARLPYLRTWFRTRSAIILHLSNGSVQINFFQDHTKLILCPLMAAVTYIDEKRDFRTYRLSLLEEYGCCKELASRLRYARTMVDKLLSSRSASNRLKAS
Tau FP inhib = blocks human tau fibril formation measured by polarization | P10636 | K18 P301L tau heparin fibrillization, Alexa594 FP, 6 h | Potency, µM (doses to about 57.7 µM), hits mostly inhibitors | hit rate 0.39% among 280,000; note: nearly all actives have a fitted effect of over 55% in size
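Quantitative HTS format: compounds meet 15 uM recombinant K18 P301L tau and Alexa 594-tau tracer in 100 mM sodium acetate pH 7; 20 uM heparin triggers fibrillization at 37 C over 6 hr; FP gives the signal.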
VDR inh confirm = confirmation of human vitamin D receptor inhibitors. hit rate 89% among 840. AID 602199. shares compounds with VDR inhibitor. VDR-coactivator inhibition assay, qHTS confirmation. Potency, µM, hits mostly inhibitors
VDR FP = VDR (human) coactivator binding inhibition, fluorescein polarization; shares compounds with VDR inhibitor; VDR-coactivator binding, fluorescein fluorescence polarization; Potency, µM (doses to about 57.1 µM), most hits filed as inhibitors; hit rate 48% among 840
VDR bla = confirmation of human vitamin D receptor inhibitors in reporter cells; shares compounds with VDR inhibitor; VDR beta-lactamase reporter cells, FRET ratio; cells co-treated with VDR agonist LG190178; Potency, µM (highest dose often 46.1 µM), usual class: inhibitors; hit rate 23% among 840
VDR cytotox = counter-screen for vitamin D receptor inhibitors: cytotoxicity; shares compounds with VDR inhibitor; cytotoxicity counter-screen, cell viability, qHTS; Potency, µM (top dose mostly 48.3 µM), actives largely listed as cytotoxic; hit rate 18% among 840; AID 602204; note: nearly all actives have a fitted effect of over 75% in size
Numbers stand for hits; – = inactive; ? = inconclusive; · = no result given; [ ] = another dose, or the depositor's remark. The list is not random: actives were taken first. Their share in the collection is about 6%. Calls come from the whole dose curve; as a rule, active = well fitted curve in the direction sought with a large enough effect; inconclusive = small, poorly fitted or top-dose-only effect, or another doubt; inactive = no such curve, though single readings can be large; an effect the other way counts as inactive or inconclusive.

SMILES	Tau fluor counter	Tau ThT inhib	Sfp inh	VDR inhibitor	PLK1 PBD block	Tau FP inhib	VDR inh confirm	VDR FP	VDR bla	VDR cytotox
O=C(NCc1ccc(F)cc1)N1CCc2ccccc2C1	·	·	–	–	–	·	·	·	·	·
O=C(NCCc1ccc(Cl)cc1)c1ccc(CSCc2cccc(Cl)c2)o1	–	–	·	–	·	–	·	·	·	·
Cc1ccc(/C=C/C(=O)c2nc3ccccc3[nH]2)cc1	–	?	–	?	–	–	?	?	?	–
CCOC(=O)c1c(C)oc2c1c(C(c1cccnc1)N1CCOCC1)c(O)c1ccccc12 (stereo not given)	?	18µM	?	?	6.7µM	–	16	13µM	?	?
CCOC(=O)c1c(C)oc2c1c1c(c3ccccc32)OCN(Cc2cccnc2)C1	?	18µM	?	?	4.7µM	?	11	7.9µM	–	?
COc1ccc(-c2cc(C(=O)Nc3ccc(C)c(C)c3)no2)cc1	·	·	–	–	–	·	·	·	·	·
Cc1cc(C)nc(S/C=C/C(=O)c2ccccc2F)n1	–	?	–	?	4.7µM	–	2	1.6µM	16µM	17µM
O=C(Nc1cc(S(=O)(=O)N2CCOCC2)ccc1N1CCCCC1)c1ccccc1Br	·	·	·	89µM	4.7µM	·	17	?	–	–
O=C(/C=C/c1ccc(O)c(O)c1)c1ccc(S(=O)(=O)N2CCCCCC2)cc1	?	?	–	79µM	–	–	24	25µM	–	–
C=CCOc1ccc(C2OC34CCCCC3C(C#N)(C#N)C2(C#N)C(=N)O4)cc1 (stereo not given)	–	–	–	–	–	–	·	·	·	·
N#CC1=C(N)C(C#N)(C#N)[C@H](c2cccnc2)[C@H]2CN(C(=O)OCc3ccccc3)CC=C12	–	16µM	–	13µM	?	?	27	?	–	–
O=C1NC(=S)SC1=Cc1ccccc1C(=O)O	·	·	·	·	–	·	·	·	·	·
O=C(O)Cc1cn(Cc2ccc(F)cc2)c2ccccc12	–	–	–	–	–	–	·	·	·	·
CCCN(C(=O)COC(=O)CNC(=O)c1ccc2ccccc2c1)c1c(N)n(Cc2ccccc2)c(=O)[nH]c1=O	·	·	·	–	–	·	·	·	·	·
Cc1ccc(C(=O)c2oc3ccccc3c2NC(=O)Cc2ccccc2)cc1	?	–	·	–	·	–	·	·	·	·
Nc1cc(S(=O)(=O)N2CCOCC2)ccc1N1CCCCC1	·	·	·	25µM	3µM	·	6	?	–	–
COC(=O)c1ccccc1-c1ccc(C(c2c(C)[nH][nH]c2=O)c2c(C)[nH][nH]c2=O)o1	–	–	–	?	?	–	·	·	·	·
CCS(=O)(=O)c1ncc(Cl)c(C(=O)Nc2ccc(S(=O)(=O)N(C)c3ccccc3)cc2)n1	–	?	?	?	?	?	4.47	?	?	7.52µM
COc1cc(/C=C/C(=O)Nc2nnc(CC(C)(C)C)s2)cc(OC)c1OC	–	–	45µM	79µM	8.4µM	–	21	14µM	–	–
CCOC(=O)/C(C#N)=C1/C(=O)N(Cc2ccccc2)c2ccccc21	–	?	44.7µM	28.2µM	3.77µM	–	3.36	?	–	–
CCC(C)Nc1nc(-c2c[nH]c3ccccc23)cs1 (stereo not given)	·	·	?	?	–	·	·	·	·	·
CCOC(=O)c1sc(NC(=O)CSc2nnc(Cc3ccccc3)o2)c(C#N)c1C	?	28µM	3.2µM	13µM	1.7µM	?	3	?	–	–
CCc1cccc(NC(=O)CCc2nc3cccnc3n2-c2ccccc2)c1	–	–	·	–	·	–	·	·	·	·
